Each structure is given as a SMILES string. Hit rate of the full screen: of about 140,000 compounds, about 1,200 (0.86%) were called active. The sample as a whole holds a higher share of actives than the screen did. A number with no mark means an inactive call. Cut-off read from the data, not from the text of the source: active = activity change below about -25%; inactive = the rest.
% is set by controls: 0 for no effect and ±100 for the full control effect.

For this assay, the target named is Inositol hexakisphosphate kinase 1 (Homo sapiens) (UniProt Q92551). Briefly: Primary qHTS assay for small molecule inhibitors of Inositol hexaphosphate kinase 1 (IP6K1). Note: series mostly up to about 58 µM. The note with it: ADP-Glo luminescence, 2 h, stronger effect = lower value. An excerpt: Assay Provider: Huijun Wei, M.S., Ph.D. School of Medicine, Johns Hopkins University, Baltimore, MD Inositol hexakisphosphate kinases (IP6Ks) catalyze pyrophosphorylation of inositol hexakisphosphate (IP6) into inositol 5-diphospho-1,2,3,4,6-pentakisphosphate (IP7), which is involved in numerous areas of cell physiology including glucose homeostasis, blood coagulation and neurological development. Inhibition of IP6Ks may be effective for the treatment of Type II diabetes, thrombosis, and psychiatric disorders. We performed a quantitative high throughput screen (qHTS) of 158,410 compounds for IP6K1 inhibitors using ankinase activity ADP-Glo Max assay. […] Medicinal chemistry SAR efforts in three chemical series identified potent IP6K1 inhibitors, which were further validated in an orthogonal LC-MS IP7 analysis.
Sequence of Inositol hexakisphosphate kinase 1 (Homo sapiens) (Q92551 whole entry, looked up): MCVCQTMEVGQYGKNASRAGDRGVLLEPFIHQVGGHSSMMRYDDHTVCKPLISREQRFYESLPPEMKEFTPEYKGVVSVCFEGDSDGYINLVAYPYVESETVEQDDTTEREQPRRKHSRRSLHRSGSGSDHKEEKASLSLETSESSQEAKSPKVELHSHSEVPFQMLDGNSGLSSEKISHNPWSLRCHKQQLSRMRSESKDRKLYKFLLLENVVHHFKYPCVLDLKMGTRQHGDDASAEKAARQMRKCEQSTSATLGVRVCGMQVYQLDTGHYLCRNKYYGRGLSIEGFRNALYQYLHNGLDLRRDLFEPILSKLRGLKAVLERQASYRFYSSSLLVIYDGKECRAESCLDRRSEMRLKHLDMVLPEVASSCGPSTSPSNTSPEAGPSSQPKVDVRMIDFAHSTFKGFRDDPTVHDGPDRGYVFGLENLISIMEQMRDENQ
PROTOCOL TABLE SEQUENCE No. (e.g., 1, 2, 3, etc.); […] (e.g., Cells, Incubation, Reagent, etc.); VALUE and DESCRIPTION. 1. Reagent, 3 uL of 1.3 mM ATP and 130 uM IP6 mixture in assay buffer was dispensed to a white, 1536-well assay plate. 2. Compound, 23 nL of compounds of the top two doses (57.5 uM and 19.1 uM final concentration) of the libraries were dispensed into the mixture using the Kalypsis pintool. 3. Reagent, 1 uL of 2.4 uM IP6K1 was dispensed to the assay plates. 4. Incubation, 2 hr incubation at room temperature. 5. Reagent, 2 uL of ADP-Glo reagent was added to the wells. 6. Incubation, 1 hr incubation at room temperature. 7. Reagent, 4 uL or ADP-Glo substate was added to the wells. 8. Incubation, 45 min incubation at room temperature. 9. Detection, luminescence signal was detected using the ViewLux microplate imager (PerkinElmer).
A general note: Quantitative high-throughput screening tests each substance at several concentrations.
Take `Oc1ccc2c3c1O[C@H]1c4[nH]c5c(N=C=S)cccc5c4C[C@@]4(O)[C@@H](C2)N(CC2CC2)CC[C@]314`: the activity change is -97.1% (active).
In the case of `CO[C@]12CC[C@@]3(C[C@@H]1[C@](C)(O)C(C)(C)C)[C@@H]1Cc4ccc(O)c5c4[C@@]3(CCN1CC1CC1)[C@H]2O5`, the activity change was 0.147%.
For `C/C=C(\C)C(O)C(C)/C=C(C)/C=C/C/C(C)=C/Cc1nc(OC)c(OC)c(O[C@@H]2O[C@@H](C)[C@H](O)[C@@H](O)[C@H]2O)c1C` (stereo not given in full) the value was -8.45%; for `NC(=O)[C@@H](CC1CC1)[C@@H](CCC(F)(F)F)C(=O)N[C@H]1N=C(c2ccccc2)c2cccc(F)c2NC1=O`, 10.6%; for `C[C@@H]1C[C@@H](O)[C@]2(O)O[C@@H]3C[C@@]4(C=O)C(CC[C@@H]5C4CC[C@]4(C)[C@@H](C6=CC(=O)OC6)CC[C@]54O)C[C@H]3O[C@@H]2O1` (stereo not given in full), 17.6%.

For the origin of these results see PubChem BioAssay AID1645851 (National Center for Advancing Translational Sciences (NCATS), 2021).
